D1 PAM – Potentiators of Human D1 Dopamine Receptor: qHTS; D(1A) dopamine receptor (Homo sapiens), P21728; HEK293 TREx D1 cells, calcium flux, dopamine EC20 potentiation; potentiation, % at 10 µM; 360,000 tested, 0.036% active; AID 504651, 2011; in the data active means potentiation above about 30%; further: 0% is about no effect
Target sequence (P21728 whole entry, looked up): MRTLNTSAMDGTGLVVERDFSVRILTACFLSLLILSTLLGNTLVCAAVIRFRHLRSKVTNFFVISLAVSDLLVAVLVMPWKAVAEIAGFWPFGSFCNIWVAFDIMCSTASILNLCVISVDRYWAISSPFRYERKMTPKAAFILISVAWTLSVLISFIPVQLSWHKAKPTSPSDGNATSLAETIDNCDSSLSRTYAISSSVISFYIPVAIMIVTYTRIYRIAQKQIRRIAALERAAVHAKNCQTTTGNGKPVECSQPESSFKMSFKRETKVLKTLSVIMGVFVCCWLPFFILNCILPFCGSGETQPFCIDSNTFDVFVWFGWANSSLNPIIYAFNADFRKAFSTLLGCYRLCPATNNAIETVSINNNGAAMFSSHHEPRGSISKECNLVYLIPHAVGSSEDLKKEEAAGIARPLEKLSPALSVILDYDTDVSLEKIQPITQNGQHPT
TRHR enhancer – qHTS for Small Molecule Agonists and Allosteric Enhancers of Human TRH Receptor: Primary Screen for Enhancers. TRHR cells, fluo-8 calcium fluorescence, EC20 TRH enhancement. Thyrotropin-releasing hormone receptor (Homo sapiens), P34981. 360,000 tested, 0.66% active. enhancement, % at 2 µM; in the data active means enhancement above about 30%; further: 0% is about no effect
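Enhancer read-out: after compound pinning and an initial kinetic agonist-mode read, an EC20 of TRH (10 nM final) was injected and fluo-8 calcium signal (Ex 480/Em 530) followed at 1 s/cycle for 100 cycles in TRHR-expressing cells.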
D1 agonist – Allosteric Agonists of the Human D1 Dopamine Receptor: qHTS | 360,000 tested, 1% active | HEK293 T-REx D1 cells, calcium flux, agonist mode | activation, % at 2 µM | D(1A) dopamine receptor (Homo sapiens), P21728; further: 0% is about no effect
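Tetracycline-induced HEK293 TREx D1 cells, force-coupled to calcium signalling, were dye-loaded with a no-wash calcium kit. Compound was pin-added after a 10 s baseline. Fluorescence was read kinetically at 1 cycle/s for 180 s, with calcium rises flagged as agonism.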
D1 antagonist – Antagonist of Human D 1 Dopamine Receptor: qHTS | HEK293 TREx D1 cells, calcium flux, dopamine EC80; active compounds read low | activity change, negative = inhibition, % at 10 µM | 360,000 tested, 3.2% active | AID 504652, 2011; in the data active means activity change below about -30%; further: on the % scale 0 is the no-effect control and ±100 the full control effect
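Using tetracycline-induced force-coupled D1 Hek293 cells and a calcium dye, signals were followed for 180 s after compound, then for 180 s after EC80 dopamine, to detect inhibitors.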
TRHR ag – qHTS for Small Molecule Agonists and Allosteric Enhancers of Human TRH Receptor: Primary Screen for Agonists | TRHR cells, calcium flux fluo-8, FDSS agonist mode | activation, % at 2 µM | 360,000 tested, 0.18% active; further: 0% is about no effect
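In this calcium-flux screen, cells bearing human TRHR are dye-loaded with fluo-8, baselined for 10 cycles, then exposed to library compounds; positive kinetic calcium responses during the agonist phase mark hits, with TRH as control.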
Active calls of the source: *; . = no result given. The list is not random: actives were taken first. Their share in the collection is about 4.7%. Unless noted, no stated cut-off is given here; in the data, active means activation above about 30%; inactive means the rest.

SMILES	D1 PAM	TRHR enhancer	D1 agonist	D1 antagonist	TRHR ag
Cc1ccccc1CN1C(=O)c2ccccc2Sc2ccc(C(=O)NCc3ccccc3)cc21	-3	-1	0	-2	0
N#Cc1ccsc1NC(=O)C1=COCCO1	-1	8	3	21	-1
CC(C)(C)c1ccc(-c2nnc(-c3ccccc3NC(=O)c3cccc(C(F)(F)F)c3)o2)cc1	-3	-8	0	-3	0
Cc1noc(NS(=O)(=O)c2ccc(N/C=C\C(=O)c3cccc4ccccc34)cc2)c1C	-1	2	43*	19	1
COC(/C(=N/O)c1ccc(Cl)cc1)c1ccccc1 (stereo not given)	-2	-6	8	-38*	0
Cc1cc2oc(C(=O)Nc3c(C(=O)Nc4ccccc4)oc4ccccc34)cc(=O)c2cc1C	-1	3	3	-43*	-1
COc1ccccc1CN1CCC(CNS(=O)(=O)c2cc(-c3cc(C)no3)ccc2C)CC1	-7	3	40*	-10	2
Cc1nc2ccc(S(=O)(=O)CCC(=O)Nc3ccc(Cl)cc3)cc2s1	-1	9	3	-24	0
Cc1c(C(c2ccc(F)cc2)c2c(C)n(C)n(-c3ccccc3)c2=O)c(=O)n(-c2ccccc2)n1C	1	10	2	2	1
CCc1cccc(-n2c(=O)c3cccnc3n2CC(=O)Nc2ccc(OC)c(Cl)c2)c1	-7	-2	4	-63*	-1
COc1ccccc1N1CCN(C(=O)c2cc3c(s2)-c2ccccc2OC3)CC1	-12	-5	3	-4	0
O=C(c1ccc(Cl)cc1)N1CCCCC1CCN1CCOCC1 (stereo not given)	5	-1	-1	-5	1
CN(C)C(=O)/C(=C/c1ccc(-c2cccc([N+](=O)[O-])c2)o1)NC(=O)c1ccccc1	-2	-3	5	-56*	-1
Cc1ccc(S(=O)(=O)Nc2cccc(C(=O)NCC(c3ccco3)N3CCCC3)c2)cc1F (stereo not given)	-7	13	3	-22	0
CC(CCc1ccccc1)NC(=O)COC(=O)c1ccc(NC(=O)CC#N)cc1 (stereo not given)	-3	-1	4	10	2
CCCCC(=O)Nc1ccc(Cl)cn1	0	7	0	-15	0
O=C(NCc1ccccc1C(F)(F)F)C1CC(c2cccc(F)c2)=NO1 (stereo not given)	-9	-1	1	-91*	0
CCCN(Cc1ccccc1)C(=S)Nc1cccc(C(F)(F)F)c1	6	-2	4	-32*	0
CCn1c(SCC(=O)NC2CC2)nnc1-c1cccc(OC)c1	-3	0	3	-18	0
CCOC(=O)C1CCN(C(=O)c2c(C)nn(-c3ccc(F)cc3)c2-n2cccc2)CC1	-2	-2	-1	-8	0
CC12CCC(C(=O)N(CC(=O)O)C1=O)C2(C)C (stereo not given)	5	20	0	-52*	1
CCCCN1C(=O)/C(=C2/Sc3ccccc3N2C)S/C1=N\c1ncn[nH]1	-4	-6	3	-54*	2
c1cncc(CNc2ncnc3sc4c(c23)CCC4)c1	-1	-1	4	-43*	-1
Cc1ccc(CN2CCC(C(=O)Nc3cccc(-c4cccc(F)c4)c3)CC2)o1	-1	-7	2	2	0
CC1(C)NC(=O)N(CC(O)COc2ccccc2C(=O)N2CCCCC2)C1=O (stereo not given)	-2	-2	2	-30*	0
SMILES	D1 PAM	TRHR enhancer	D1 agonist	D1 antagonist	TRHR ag
COc1ccc(CCN2CC(C(=O)NCCc3cccc(F)c3)CCC2=O)cc1 (stereo not given)	0	-2	-1	-23	1
COc1cccc(NC(=O)CN2C(=O)NC3(CCCC3)C2=O)c1	4	1	3	-2	0
CCOC(=O)c1c(NC(=O)CSc2ncccn2)sc2c1CCN(Cc1ccccc1)C2	-11	-4	7	-78*	2
COc1ccc(CCn2c(C(C)C)nc3c(c(=O)c4ccccc4n3C)c2=O)cc1	-5	-7	140*	-16	17
C#CCOCCOCCOCCNc1nc(N2CCN(C(=O)CCCCCCCCCCNC(=O)[C@H](CCCCN)n3cc(CCCC(=O)O)nn3)CC2)nc(N2CCN(C(=O)CCCCCCCCCCNC(=O)[C@@H]([C@H](C)O)n3cc(C)nn3)CC2)n1	6	-1	44*	6	0
Cc1cc(C)c(S(=O)(=O)NCC(c2ccco2)S(=O)(=O)c2cccs2)c(C)c1 (stereo not given)	3	-3	1	.	4
Cc1nnsc1NC(=O)OCc1ccc(Cl)cc1Cl	-7	-4	13	-33*	1
CC[C@H](C)[C@@H](C(=O)NCCCCCCCCCCC(=O)N1CCN(C(=O)OC(C)(C)C)CC1)n1cc(CCCCN=C(NC(=O)OC(C)(C)C)NC(=O)OC(C)(C)C)nn1	-10	1	6	13	0
CC(=O)N1c2ccc(S(=O)(=O)N3CCCCC3)cc2CC1C(=O)NCc1ccc(N(C)C)cc1 (stereo not given)	-4	-12	0	-12	0
COc1ccc(CCNC(=O)c2cnn(-c3ccc(F)cc3)c2C2CCN(C(=O)OC(C)(C)C)CC2)cc1OC	-4	-4	0	0	-1
COc1ccc(S(=O)(=O)N2CCN(CC3CC=CCC3)CC2)cc1 (stereo not given)	-13	-2	4	3	-1
COc1ccc(OC)c(/C=C/C(=O)N2CCCc3ccccc32)c1	1	-6	1	11	-1
COc1ccc(C2=CC(=O)C[C@H](c3ccc(OC)cc3)C2)cc1	-3	4	6	-37*	0
CC1CN(c2ccc(NC(=O)c3ccco3)cc2C(=O)O)CC(C)O1 (stereo not given)	-7	30*	2	-25	0
CCN(CC)S(=O)(=O)c1cccc(C(=O)Nc2ccc(S(=O)(=O)NC3=NCCCCC3)cc2)c1	9	4	5	1	1
CN(C)CCCN(Cc1ccccc1)C(=S)Nc1ccc(F)c(Cl)c1	-1	1	35*	-34*	1
O=[N+]([O-])c1ccc(Sc2ccccn2)nc1	6	1	2	-68*	-1
O=C(C1=C[C@H](c2ccc(Br)cc2)C[C@H](OCCCCO)O1)N1CCN(Cc2ccccc2)CC1	-3	-10	7	-30*	-1
CC[C@H](C)[C@@H](C(=O)NCCCCCCCCCCC(=O)N1CCN(C(=O)OC(C)(C)C)CC1)n1cc(CCCCCNC(=O)OC(C)(C)C)nn1	-9	-4	12	-31*	1
COc1ccc(CN2C(=O)[C@@H]3C(c4ccc(F)cc4)=NO[C@@H]3C2=O)cc1	-9	-2	5	-37*	1
COc1cc(SC)ccc1C(=O)OCC(=O)NC1CCCCC1	2	2	1	-32*	0
COc1cccc(-c2csc(N3CCN(C(=S)Nc4ccccc4C)CC3)n2)c1	-3	1	1	-33*	0
CCCCc1cc(=O)oc2c(C)c(OCC(=O)N3CCC(C(=O)O)(c4ccccc4)CC3)ccc12	-1	2	1	-5	0
Cn1c(-c2ccc(=O)[nH]c2)nc2ccccc21	1	3	15	9	0

Screening results deposited in PubChem by National Center for Advancing Translational Sciences (NCATS).
